KAT2A inh – blocks human GCN5L2 histone acetyltransferase | hit rate 0.21% among 390,000 | Potency, µM (top dose mostly 58.9 µM), for inactives: at the top dose activity change, negative = inhibition, hits mostly inhibitors | Q92830 | GCN5L2 HAT assay, ThioGlo1 CoA-SH fluorescence | AID 504327
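GCN5L2 (20 nM) in 50mM HEPES pH 7.5, 0.1mM EDTA, 0.01% Tween-20 preincubated 15 min with compounds at room temperature. Reaction started with H3(1-25) 75uM, acetyl-CoA 70uM, ThioGlo1 50uM; CoA-thiol fluorescence (Ex340/Em540) read at 0 and 20 min.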
VDR inh – vitamin D3 receptor (human) inhibition; VDR-SRC2-3 peptide fluorescence polarization, 2 h; Potency, µM, for the others: max response, negative = inhibition, actives largely listed as inhibitors; hit rate 0.93% among 400,000
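Signal is fluorescence polarization, reporting how far test compounds block the interaction of VDR with the SRC2-3 coregulator peptide after a 2 h room-temperature incubation.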
TDP1 block – inhibitors of human tyrosyl-DNA phosphodiesterase TDP1; Q9NUW8; Potency, µM (top dose mostly 130 µM), for the others: at the top dose activity change, negative = inhibition, usual class: inhibitors; AID 485290; hit rate 0.28% among 350,000; recombinant TDP1, AlphaScreen DNA substrate cleavage; note: nearly all actives have a fitted effect of over 40% in size
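Here, a 5' biotin and 3' phosphotyrosine-FITC DNA oligonucleotide reports Tdp1 activity: intact substrate bridges AlphaScreen beads, while cleavage leaves a 3' phosphate and drops signal. All incubations at room temperature.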
DT40 TDP1 CPT – growth inhibition of DT40 Tdp1-/-;hTDP1 cells with camptothecin (screen for TDP1 inhibitors) | chicken DT40 Tdp1-/-;hTDP1 cells + 20 nM CPT, ATP luminescence, 48 h | Potency, µM (top dose mostly 46.2 µM), inactives show at the highest dose activity change, negative = growth inhibition, actives largely listed as inhibitors | hit rate 12% among 420,000; note: nearly all actives have a fitted effect of over 55% in size
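Chicken DT40 Tdp1-/- cells stably complemented with human TDP1 were seeded at 400 cells/well in medium containing 20 nM camptothecin, exposed to pin-transferred compounds, and grown at 37 °C for at least 48 hr. Viability was read as ATP luminescence.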
PLK1 PBD block – PLK1 (human) polo-box domain binding inhibition | P53350 | Plk1 PBD binding of FITC phosphopeptide, fluorescence polarization | Potency, µM, without a hit: max response, negative = inhibition, most hits filed as inhibitors | hit rate 2.8% among 360,000; note: series mostly up to about 57 µM; nearly all actives have a fitted effect of over 65% in size
Target sequence (P53350 whole entry, looked up, the tested form may be a part): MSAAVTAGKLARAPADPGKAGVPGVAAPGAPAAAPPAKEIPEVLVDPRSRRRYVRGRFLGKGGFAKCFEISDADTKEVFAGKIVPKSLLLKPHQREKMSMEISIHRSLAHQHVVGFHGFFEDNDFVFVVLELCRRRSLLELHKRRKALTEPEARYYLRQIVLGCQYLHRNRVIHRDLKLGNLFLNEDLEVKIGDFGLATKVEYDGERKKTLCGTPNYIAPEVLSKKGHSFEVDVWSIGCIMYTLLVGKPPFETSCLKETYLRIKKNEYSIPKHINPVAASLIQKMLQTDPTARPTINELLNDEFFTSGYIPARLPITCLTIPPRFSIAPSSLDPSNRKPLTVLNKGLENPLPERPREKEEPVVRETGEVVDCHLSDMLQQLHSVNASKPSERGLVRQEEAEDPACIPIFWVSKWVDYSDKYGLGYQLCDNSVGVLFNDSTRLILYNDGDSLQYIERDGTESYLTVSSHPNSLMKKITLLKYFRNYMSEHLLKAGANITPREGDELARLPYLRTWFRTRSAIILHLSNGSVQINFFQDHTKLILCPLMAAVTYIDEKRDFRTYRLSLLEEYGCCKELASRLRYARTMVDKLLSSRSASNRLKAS
DT40 TDP1 no CPT – qHTS for Inhibitors of human tyrosyl-DNA phosphodiesterase 1 (TDP1): qHTS in cells in absence of CPT. Potency, µM (series often up to 46.2 µM), for inactives: top-dose activity change, negative = growth inhibition, hits mostly inhibitors. hit rate 15% among 420,000. AID 686978, 2013. DT40 Tdp1-/- hTDP1 cells, no CPT, ATP luminescence, 48 h; note: nearly all actives have a fitted effect of over 55% in size
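Camptothecin absent (DMSO only). Human TDP1-complemented DT40 knockout cells, 400 cells/well, 37 °C for minimum 48 hr; ATP measured via CellTiter-Glo, 30 min dark incubation, luminescence.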
Numbers without * were called inactive; u = inconclusive; x = not tested or not shown; [ ] = remark or other dose. Compounds with a hit are over-represented: about 18% of the library has one in this group of screens. Calls come from the whole dose curve; as a rule, active = well fitted curve in the direction sought with a large enough effect; inconclusive = small, poorly fitted or top-dose-only effect, or another doubt; inactive = no such curve, though single readings can be large; an effect the other way counts as inactive or inconclusive. % is set by controls: 0 for no effect and ±100 for the full control effect; potency is the fitted concentration of half-maximal effect.

SMILES | KAT2A inh | VDR inh | TDP1 block | DT40 TDP1 CPT | PLK1 PBD block | DT40 TDP1 no CPT
CC(C)Cc1ccc(C(C)C(N)=NCCc2ccccc2)cc1 (stereo unspecified) | -8.0% | 6.0% | x | u | -6.1% | 20.6µM*
Cc1cc2ncn(/N=C/c3ccc([N+](=O)[O-])o3)c2cc1C | -5.6% | 15.7% | 9.9% | 13µM* | 0.2% | 12.6µM*
O=CN1CCN(C(=O)CC(c2ccccc2)c2cc(Br)ccc2O)CC1 (stereo unspecified) | -1.4% | -14.0% | 4.0% | -12.7% | -15.5% | -7.2%
CCOP(=O)(OCC)C(O)c1cc(OC)c(OC)c(OC)c1 (stereo unspecified) | -3.6% | -12.1% | -1.9% | -4.8% | -16.5% | -17.2%
Nc1c(Br)cc2c([nH]c(=O)c3ccccc32)c1Br | x | -5.0% | x | u | -3.8% | u
O=C(Nc1scc(-c2ccccc2)c1C(=O)O)c1ccccc1F | 1.8% | -10.5% | x | -18.2% | -6.1% | -4.6%
CCCCOCCCNC(=O)C[C@@H]1C[C@@]2(C(=O)OCC)CCCC=C2N(Cc2ccc3c(c2)OCO3)C1=O | x | x | x | 6.51µM* | -14.4% | u
O=C(O)c1cccc(/C=C2/C[C@@H]3[C@@H](/C=C/[C@@H](O)C4CCCCC4)[C@H](O)C[C@@H]3O2)c1 | -15.0% | -8.0% | 9.5% | -3.3% | x | -9.3%
Cc1nc2ccc(C(=O)NCCc3c[nH]c4ccccc34)cn2c1N(C)C(=O)CCc1ccccc1 | x | x | x | 23.1µM* | -0.7% | 23.1µM*
NS(=O)(=O)c1ccc(CCNC(=O)CN2CCC(Cc3ccccc3)CC2)cc1 | -4.9% | -5.1% | 4.7% | u | 7.3% | 16.4µM*
Oc1ccc(C[C@H]2CN([C@@H](Cc3ccc(O)cc3)CN3CCC[C@@H]3CN3C(=S)NC[C@@H]3Cc3ccccc3)C(=S)N2CCc2ccccc2)cc1 | x | x | x | 9.2µM* | -16.6% | 10.3µM*
Nc1nnnn1/N=C/c1cc(Cl)cc(Cl)c1O | -20.9% | -19.5% | x | -26.1% | 11.9µM* | u
CCOC(=O)C1=CCN(S(=O)(=O)c2cccc(Cl)c2)C1c1ccccc1 (stereo unspecified) | x | x | x | u | -11.9% | u
Cc1ccc(CSc2nc3c([nH]c4ccccc43)c(=O)n2C)cc1 | -2.8% | 7.4% | -2.2% | u | x | u
CCNc1ncc2ncc(=O)n(C)c2n1 | u | -1.8% | x | u | x | -29.5%
CCC(C)(C#CCN1CCCCC1)OCCC#N (stereo unspecified) | -3.3% | -24.8% | 6.3% | -27.8% | -1.5% | 2.5%
Cc1cc(C(=O)CSc2nnc(-c3ccccc3F)o2)c(C)n1Cc1cccs1 | 1.1% | 13.5% | 1.9% | 23.1µM* | -10.6% | u
Fc1ccccc1CNCCCSc1nnnn1-c1ccccc1 | 0.1% | 14.0% | -3.6% | 16.4µM* | x | u
COc1ccccc1CCC(=O)OCc1csc(CC(=O)Nc2ccccc2C)n1 | -20.3% | 2.9% | -3.3% | 13.8% | -3.8% | 22.3%
CCC1C(=O)NCCN1Cc1ccc2c(c1)CN(Cc1cccn1-c1ccc(Cl)cn1)CCO2 (stereo unspecified) | x | x | x | 8.3%[9.04 µM] | x | u
Nc1nc(N)c(-c2cccc(C(F)(F)F)c2)c(Cc2cccc(C(F)(F)F)c2)n1 | x | -0.7% | x | 2.91µM* | -1.1% | 1.3µM*
O=C(Nc1ccc(-c2cn3ccsc3n2)cc1)c1ccc(F)c(S(=O)(=O)N2CCOCC2)c1 | -4.2% | 8.8% | 3.1% | u | -0.8% | 23.1µM*
CCOc1ccc(NS(=O)(=O)c2ccc3c(c2)CCN3C(=O)C2CCC2)cc1 | -3.8% | -5.8% | 3.9% | u | -19.1% | u
COc1ccccc1C(=O)NCc1ccc2c(c1)CCN2C(=O)c1cccc(C)c1 | -9.6% | 24.4% | 4.4% | u | x | u
Cc1cccc(-c2cc3c(N=O)c4ccccc4c-3n[nH]2)c1 | -13.1% | -22.6% | x | u | -7.9% | u
SMILES | KAT2A inh | VDR inh | TDP1 block | DT40 TDP1 CPT | PLK1 PBD block | DT40 TDP1 no CPT
COc1ccc(-c2nc3c4ccccc4ccn3c2Cc2ccccc2C(F)(F)F)cc1OC | x | x | x | u | -6.8% | 16.4µM*
CC(=O)c1c(O)c(C)c(O)c2c1OC1=Cc3c(c(C)nn3C)C(=O)C12C (stereo unspecified) | x | x | x | 16.4µM* | 2.2% | 29.1µM*
O=C(CCCN1C(=O)/C(=C/c2ccc(F)cc2)SC1=S)Nc1ccc(C(=O)O)cc1 | x | x | x | u | -4.3% | u
NC(=S)Nc1nc2ccccc2s1 | -14.9% | -4.7% | 6.1% | 2.59µM* | -12.6% | 4.11µM*
CCn1c(O)c(N=NC(=O)Cn2ccc(C(F)(F)F)n2)c2ccccc21 | -1.6% | -13.0% | 5.9% | -27.4% | -6.2% | u
COc1cccc(-c2nnc3sc(-c4ccccn4)nn23)c1 | -3.5% | -13.5% | 4.2% | u | 26.7µM* | 23.1µM*
O=C(Nc1nnc(N2CCCC2)s1)Nc1cc(F)ccc1F | -0.7% | 11.0% | 5.7% | -23.6% | x | -21.5%
COCCN(C(=O)COC(=O)/C=C/c1ccc(C(F)(F)F)cc1)c1c(N)n(Cc2ccccc2)c(=O)[nH]c1=O | 1.6% | 2.2% | -7.4% | 20.6µM* | -13.3% | 20.6µM*
CCNc1nc(Oc2ccc(C(=O)OC)cc2)nc(N(C)C)n1 | -2.3% | -2.6% | 2.4% | u | 1.0% | u
CN(C)S(=O)(=O)c1ccc(C(=O)NCc2ccccc2)cc1 | -2.5% | -22.1% | -4.2% | -18.1% | -9.8% | -27.6%
O=C(COC(=O)CCc1ccc(S(=O)(=O)N2CCOCC2)cc1)NCc1ccccc1 | -3.5% | 21.6% | 1.2% | -1.6% | 0.0% | -7.5%
O=S1(=O)CCN(CCCCc2ccccc2)CC1 | x | x | x | -8.8% | 2.2% | -27.3%
CC1CCN(CCCNC(=O)c2cc(Sc3ccc(F)cc3)nc3ccccc23)CC1 | 0.4% | 4.6% | 10.4% | 23.1µM* | x | u
CN(C)CCCNc1ccc(-c2n[nH]c(=O)c3ccccc23)cc1[N+](=O)[O-] | -4.4% | -2.4% | x | 10.3µM* | -3.8% | 23.1µM*
CCCn1c(=O)c2c(nc3n2CCN3Cc2ccco2)n(C)c1=O | -8.5% | 7.4% | -2.6% | 3.8% | -13.3% | 0.3%
